Experimental data published in PubChem BioAssay (NCI).
This is part of a sample that, as a whole, favours compounds with a hit. Of some 83,000 tested, about 20% had one in any assay.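 48-hour exposure, single concentration, 96-well plates; percent growth endpoint where 0 means no net growth. Active: below 10.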 Values without a mark were called inactive.

Each compound was assayed on MDA-MB-435 melanoma (assay: NCI-60 one-dose screen, 48 h (100 = growth as untreated, 0 = no growth, -100 = all killed)). Conditions: 10 µM unless noted.

Compared with `OCC1OC(n2ccc3c2ncn2ncnc32)C(O)C1O` (configuration not stated), `CN(C)c1ncnc2c1cnn2C` is higher in growth: 62.1% for the first, 103% for the second.

Going from `Nc1cc(N)ncn1` to `CC(C)Sc1ncnc2nc[nH]c12`, the growth falls from 102% to 97.4%.

Going from `CCC(/C=C\C(C)=O)CC` to `C/C=C/C1OCC(CC)C(CCC)O1` (configuration not stated), the growth rises from 100% to 107%.

First: Cc1[nH]c(=S)[nH]c(=O)c1C
Second: C=CC1=NC(C)(C)CC(C)O1 (configuration not stated)
The growth of the first is higher: 105% for the first, 94.7% for the second.

First: CC(C)N(CCCC#N)C(C)C
Second: CCOC(=O)CSCCC#N
The growth of the first is lower: 103% for the first, 106% for the second.

First: C=C1C(=O)C2CCN1CC2
Second: O=C(O)CC1=CCCCC1
The growth of the first is lower: 93.7% for the first, 101% for the second.

Compared with `CCCCOC(=O)c1ccccc1O`, `CCCCNC(=O)c1ccc(OCC)cc1` is higher in growth: 97.5% for the first, 103% for the second.

First: CC1CC(C)S(=O)(=O)C1 (configuration not stated)
Second: CC(=O)NCNC(C)=O
The growth of the first is lower: 106% for the first, 107% for the second.

Going from `COc1cc(OC)c(NC(=O)C(Sc2nc(C)cc(C)c2C#N)c2ccccc2)cc1Cl` (configuration not stated) to `CC(C)OCC(CCl)OC(=O)Nc1ccccc1` (configuration not stated), the growth rises from 105% to 107%.

Compared with `Nc1ccc(F)c(Cl)c1F`, `Nc1cc(F)ccc1[N+](=O)[O-]` is higher in growth: 109% for the first, 111% for the second.

First: C=C(OC(C)=O)c1ccccc1
Second: CC(=O)NC(CCC(=O)c1ccccc1)C(=O)O (configuration not stated)
The growth of the first is higher: 107% for the first, 99.2% for the second.

Compared with `COc1ccc(C2CC(c3ccccc3)=Nc3ccccc3S2)cc1` (configuration not stated), `Clc1cccc(Cl)c1C1CSc2ccccc2N=C1c1ccccc1` (configuration not stated) is lower in growth: 98.8% for the first, 15.4% for the second.

First: COC1CC(OC(=O)c2ccc([N+](=O)[O-])cc2)C(COC(=O)c2ccc([N+](=O)[O-])cc2)O1 (configuration not stated)
Second: COc1ccc(/C=N/NC(=O)COCC(=O)N/N=C/c2ccc(OC)cc2)cc1
The growth of the first is lower: 97.7% for the first, 98.2% for the second.

First: ClCc1cccc2c(CCl)cccc12
Second: Cc1cccc2ccccc12
The growth of the first is lower: 84.3% for the first, 104% for the second.

Going from `CCCCCCCCCCCCCCCCCC(=O)NCCNC(=O)CCCCCCCCCCCCCCCCC` to `CCC(=O)C1C(=O)c2ccccc2C1=O`, the growth rises from 94.2% to 104%.

First: O=C(CCCl)OCCOc1ccccc1
Second: O=C1CSc2ccccc2N1
The growth of the first is higher: 110% for the first, 108% for the second.

Going from `c1cc(CNCCNCc2ccncc2)ccn1` to `BrCc1cccc(C[P+](c2ccccc2)(c2ccccc2)c2ccccc2)c1`, the growth falls from 112% to 18%.

Going from `COCC(N)=O` to `CC(C)=CCC[C@@H](C)[C@H]1CC[C@@]2(C)C3=C(CC[C@]12C)[C@@]1(C)CC[C@H](O)C(C)(C)[C@@H]1CC3`, the growth falls from 105% to 101%.

`CCC12OC(COc3ccccc3)CN1CCN2c1ccccc1` (configuration not stated) showed a growth of 98.6% [100 µM].
